From PubChem BioAssay AID624491 (Broad Institute, 2012)
Out of some 1,800 compounds screened, about 1,400 (78%) were called active. Not shown: some 2% with an inconclusive outcome.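 How the source made its calls: active means fitted curve crossing a set activation limit at or below the highest valid dose tested; inconclusive means flat fit at 30 to 70% activation, or poor fit; inactive means the rest, including signal decreases.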 The set was probably picked from earlier hits. These entries were drawn from the full list. Potency and affinity values are given separately.

Assay: N-linked glycosylation inhibitors, luciferase reporter, dose response, D54 ERlucT cells, luminescence, cherry-picks (AID 624491);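 further: signal gain reflects blocked N-linked glycosylation of a luciferase reporter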
Conditions: 24 h, 100% = twice neutral-control luminescence; series mostly up to 19.5 µM; activation (NLG inhibition): at the top concentration

Activation (NLG inhibition), inactive:
COc1cc(-c2cc(-c3ccc(O)cc3)nc(N)c2C#N)ccc1O 32.1%, COc1ccccc1-c1cc(NC=O)c2ncc(-c3cccc(C(C)=O)c3)n2c1 -5.59%, COC(=O)c1cccc(NS(=O)(=O)c2ccc(OC)cc2)c1C 34.1%, O=C(CC1Sc2ccccc2NC1=O)NNc1cccc(Cl)c1Cl (configuration not stated) 12%, Cc1c(O)cc2c(c1O)C(=O)CC(c1ccccc1)O2 (configuration not stated) 17.8%, CCc1nc(SCC(=O)c2ccc3c(c2)OCCO3)c2ccccc2n1 10.9%, Cc1ccc(C(C)C)c(OCc2nnc(SCC(=O)Nc3ncc(C)s3)n2C)c1 45%, COc1ccc(/C=C2\N=C(c3ccccc3Cl)NC2=O)cc1 20.3%, CCc1ccc(OCC(=O)Nc2ccncc2)c(Br)c1 7.78%, O=C(/C=C/c1cccnc1)c1ccc([N+](=O)[O-])cc1 -16%, NC1=NC(c2ccc(Cl)cc2)C(C(=O)c2ccccc2)N1 (configuration not stated) 51.4%, COc1ccc(S(=O)(=O)Nc2cccc3ccc(O)cc23)cc1 29.7%, O=C(CCN1C(=O)/C(=C\c2ccccc2)SC1=S)N1CCCCC1 -1.63%, Cc1ccc(CNC(=O)Cc2ccc(-n3c(=O)[nH]c4ccsc4c3=O)cc2)cc1 35.2%, CCOc1ccc(-n2c(C)cc(C(=O)CCl)c2C)cc1 25.7%, COC(=O)c1c(NC(=O)CN2C(=O)NC3(CCC(C)CC3)C2=O)sc2c1CCC2 (configuration not stated) 17%, COC(=O)CNC(c1ccccc1Cl)c1cc(Br)ccc1NC(=O)CCN1CCOCC1 (configuration not stated) -5.06%, COc1ccc(CC(=O)Nc2ccc(-c3ccc4nnc(C)n4n3)cc2)cc1OC 4.46% [at 5 µM], N#CCC(CNc1ncc(C(F)(F)F)cc1Cl)OC(=O)c1ccc(Cl)cc1Cl (configuration not stated) 18.6%, Cc1cccn2c(=O)c3cc(C(=O)N4CCCCC4)sc3nc12 -15% [at 5 µM], COc1ccc(-c2oc3cc(O)c(OC)c(O)c3c(=O)c2OC)cc1 58%, Cc1cccc(N2C(=O)CC(N3CCN(C(=O)c4ccccc4)CC3)C2=O)c1 (configuration not stated) -1.39%, CC1=C(n2ccnc2)CCC1=O 37.6%, O=C1CCCC2=C1C(c1ccc(Cl)cc1)n1c(s/c(=C\c3ccc4ccncc4c3)c1=O)=N2 (configuration not stated) 28%, O=c1cc(N2CCN(c3ccccc3Cl)CC2)[nH]c(=O)n1Cc1ccc(F)cc1 25%, Nc1c(N(CCC2=CCCCC2)C(=O)COc2ccc(F)cc2)c(=O)[nH]c(=O)n1Cc1ccccc1 62.4%, O=C(N/N=C/c1ccc2c(c1)OCO2)c1cccc2ccccc12 10.1%, COc1cccc(/C=N/NC(=O)c2[nH]nc3c2CCc2ccccc2-3)c1 5.49%, CC(C)(C)c1ccc(C(=O)NNC(=O)c2cccc(Br)c2)cc1 818%, COc1ccc(/C=C/C(=O)c2c(O)cc(OC)cc2OC)cc1 40.4%, COc1ccc(NC(=O)c2cnc(SC)nc2)cc1 75.1%, COc1ccc(/C=C/C(=O)c2ccc3c4c(cccc24)CC3)cc1OC -43.1%, CCN(CC)Cc1cc(Nc2c3ccccc3nc3c4ccccc4n(C)c23)cc(CN(CC)CC)c1O 49.9%, CCOC(=O)c1[nH]c(C)c(C(=O)Nc2cc(Cl)ccc2C)c1C 14.7%, CCOC(=O)c1c(C)[nH]c(-c2csc(N)n2)c1C 20.4%, CCOC(=O)c1[nH]c(COC(=O)CCOc2ccccc2OC)c(C(=O)OCC)c1C 12.1%, CCN(CC)c1ccc(C(=O)n2cnc3ccccc32)cc1 16.8%, CC(=O)N1c2ccccc2C(=O)C1N(C)c1ccc(C)cc1 (configuration not stated) -0.122%, COCCNc1nc(-c2ccccc2CO)c2sc(-c3ccccc3)cc2n1 16.9%, CCOC(=O)c1ccc(-n2cccc2/C=C2\NC(=O)NC2=O)cc1 19.5%, O=C(N/N=C\c1cccnc1)c1cc(-c2ccccc2)nc2c(Cl)cccc12 33.7%, O=C(/C=C/c1ccc([N+](=O)[O-])s1)N1CCCCC1 -28.1%, CCN(c1ccccc1)S(=O)(=O)c1ccc(C(=O)NC2CCN(Cc3ccccc3)CC2)cc1 16.6%, Cc1nnc2n(c1=O)N=C(c1ccc(Cl)cc1)CS2 -6.13%, O=C(CN1C2=NCCCN2c2ccccc21)c1ccc([N+](=O)[O-])cc1 36%, CC(C)(C)S(=O)N1Cc2cc(C(=O)NCC(F)(F)F)nc(-c3cccc(-c4cccc(F)c4)c3)c2[C@@H]1CCO (some centres not stated) -12.7%, Cc1cnc(C(=O)OCC(=O)NC2CCCCCCC2)cn1 16.8%, Cc1ccc(-c2nn(-c3ccccc3)cc2NC(=O)CCl)cc1 -46.9%, COc1ccccc1NC(=O)Cn1nnc(-c2ccccc2NC(=O)c2ccco2)n1 45.5%, CCc1cccc(NC(=O)CN2C(=O)NC3(CCCCCCC3)C2=O)c1 34%, O=C(CN1C(=O)NC2(CCCCC2)C1=O)Nc1ccc2c(c1)CCC2 44.6%, Cc1ccc(C)c(N2CCN(S(=O)(=O)c3ccc(-c4ccc(=O)[nH]n4)o3)CC2)c1 86.2%, Cn1cnc([N+](=O)[O-])c1Oc1ccc2ccccc2c1 1.95%, CCn1c(=O)cc(C(=O)OC)sc1=Nc1ccc(F)c(F)c1 26%, O=C1c2cccc3c([N+](=O)[O-])ccc(c23)C(=O)N1CC1CCCO1 (configuration not stated) 16.3%, O=c1cc(-c2ccccc2)[nH]n1-c1nc2ccccc2[nH]1 -34.9%, Nc1cc2c(cc1Br)-c1c(C(=O)O)cccc1C2O (configuration not stated) 8.32%, CO/N=C/c1ccc(OC)c(Oc2nc(OC)cc(OC)n2)c1 60.6%, O=C(COc1ccc(/C=N/NC(=O)c2cc3ccccc3o2)cc1Br)Nc1ccccc1 103%, CCCCCC[n+]1ccccc1/C=C/c1ccc(N(C)C)cc1 5.17%, CCC1=Nc2cc(C(=O)NCc3ccco3)ccc2Sc2ccc(Cl)cc21 50.7% [at 5 µM], Cc1nnc2ccc(-c3ccc(NC(=O)c4ccco4)cc3)nn12 61.9%, O=C(COc1ccc(/C=N/NC(=O)c2cc3ccccc3o2)cc1Cl)Nc1ccccc1 -67.6%, COc1ccc(NC(=O)CSc2nc3ccsc3c(=O)n2Cc2ccccn2)c(OC)c1 9.56%, COc1cc(Nc2c3ccccc3nc3ccccc23)cc(OC)c1OC -81.2%, CCn1cc2nc(SCC(=O)Nc3ccc(OC)cc3OC)n(Cc3ccc(OC)cc3)c(=O)c2n1 -4.31%, CC(=O)c1ccc(Nc2c3c(nc4ccccc24)CCCC3)cc1 52.1%, COC(=O)c1cccc(Nc2c3c(nc4ccccc24)CCC3)c1 39.7%, CCN(c1ccccc1)S(=O)(=O)c1ccc(N)c(OC)c1 27.8%, c1ccc(CCNc2nc(-c3ccccn3)nc3ccccc23)cc1 -27%, COc1cccc(C2=NOC(C(=O)NCc3ccco3)C2)c1 (configuration not stated) -0.205% [at 5 µM], COc1ccc(C2=NOC(C(=O)NCc3ccco3)C2)cc1OC (configuration not stated) 10.5%, COc1cc(CNc2ccc(O)cc2)cc(Br)c1OCc1ccccc1 -8.22%, COc1cc(C(=O)OC2CCCCC2=O)cc(OC)c1C (configuration not stated) 41.1%, COc1cc(C(=O)OCC(=O)c2cc(C)n(C)c2C)cc(OC)c1OC 20.3%, CN(C)CCCN(C(=O)c1ccc(S(=O)(=O)N2CCc3ccccc3C2)cc1)c1nc2ccc(F)cc2s1 -14.2% [at 5 µM], Cc1ccc(S(=O)(=O)N2CCCCC2CCNC(=O)C(=O)NCc2ccco2)cc1 (configuration not stated) 23.6%, O=C(CSc1ncnc2nc[nH]c12)c1ccc([N+](=O)[O-])cc1 11.9%, CCOC(=O)/C=c1/s/c(=C\c2c(OC)ccc3ccccc23)c(=O)n1CC(=O)NCC1CCCO1 (configuration not stated) 23.7%, CCOC(=O)c1[nH]c(C)c(C(=O)Nc2cccc(Cl)c2C)c1C 20.9%, Cc1ccc2c(CNCc3ccccc3)cc(=O)oc2c1 39.2%, CCOC(=O)n1c(=O)n(Cc2ccc(OC)cc2)c2ccccc21 8.03% [at 5 µM], FC(F)(F)c1nnc2c(Sc3ccc(Cl)cc3)nc3ccccc3n12 30.9%, CC(=O)c1cccc(-c2ccnc3c2CC(C(=O)NCCc2ccccc2)O3)c1 (configuration not stated) 12.8%, Cc1[nH]c2ccc(C(=O)OC(C)C(=O)NCc3ccccc3)cc2c1C (configuration not stated) 7.75%, COc1ccc(-c2cc(-c3ccccc3)c(C#N)c(S(C)=O)n2)cc1 (configuration not stated) 1.33%, C/C(CC(=O)NCc1ccc(Cl)cc1)=N\NC(=O)COc1ccc(C)cc1Br 37.5%, CC1CN(C(=O)/C=C/c2ccc([N+](=O)[O-])s2)CC(C)O1 (configuration not stated) -5.48%, CC(=O)N1N=C(c2ccccc2)OC1c1ccc([N+](=O)[O-])s1 (configuration not stated) 49.5%, CCOC(=O)c1c(C)c(C(=O)Nc2ccc(N(C)C)cc2)c(C)n1CC 44.7%, Cc1ccc(Nc2nc(-c3cccnc3)nc3ccccc23)cc1 8.8%, CC(Nc1nc(-c2cccnc2)nc2ccccc12)c1ccc(F)cc1 (configuration not stated) 48.9%, O=C1c2ccccc2C(=O)C12OC2c1ccc(Cl)cc1Cl (configuration not stated) 68.1%, Cc1ccc2nc(SCC(=O)Nc3ccc4sc(C)nc4c3)c(C#N)cc2c1 -4.3% [at 5 µM], CCCCCCCCCCn1c2c(c(=N)c3c1CCC3)CCC2 86.7%, CCCn1c(=N)n(CC(=O)c2ccc([N+](=O)[O-])cc2)c2ccccc21 6.58%, Cn1c(Cl)cnc1C1CC(=O)c2cc(Cl)ccc2O1 (configuration not stated) -17.9%, COc1ccc(OC)c(/C=C/c2ccc3cccc(O)c3n2)c1 -43%, COc1ccc(NC(=O)c2cccc(Oc3ccccc3)c2)cn1 34.3%, Cn1c(SCC(=O)c2ccccc2)ncc(C(=O)Nc2ccc(F)cc2)c1=O 63.3%, Cn1c(SCC(=O)c2ccccc2)ncc(C(=O)Nc2ccccc2)c1=O 80.2%, CCOc1ccc(Nc2nnc(SCc3nc4ccccc4c(=O)[nH]3)s2)cc1 117%, CC1=Nc2cc(C(=O)NCC3CCCO3)ccc2Sc2ccc(Br)cc21 (configuration not stated) -2.76%, CC(=O)Nc1ccc(-c2ccnc3c2CC(C)(C(=O)NCc2ccco2)O3)cc1 (configuration not stated) 38.4%, CC1(C(=O)NCc2ccccc2)Cc2c(-c3ccc(C(N)=O)cc3)ccnc2O1 (configuration not stated) 36.3%, CC1(C(=O)NCc2cccs2)Cc2c(-c3ccc(C(N)=O)cc3)ccnc2O1 (configuration not stated) 39.6%, O=C(NCCN1C(=O)S/C(=C\c2cccc(Cl)c2Cl)C1=O)C1=COCCO1 44.8%
